Source: PubChem BioAssay
FBPA Giardia inh: Giardia lamblia aldolase inhibition. Potency, µM (series often up to 59.6 µM), usual class: inhibitors. actives 0.71% (n = 290,000). purified Giardia FBPA. A8B2U2; further: nearly all actives have a fitted effect of over 55% in size
Target sequence (A8B2U2 whole entry, looked up): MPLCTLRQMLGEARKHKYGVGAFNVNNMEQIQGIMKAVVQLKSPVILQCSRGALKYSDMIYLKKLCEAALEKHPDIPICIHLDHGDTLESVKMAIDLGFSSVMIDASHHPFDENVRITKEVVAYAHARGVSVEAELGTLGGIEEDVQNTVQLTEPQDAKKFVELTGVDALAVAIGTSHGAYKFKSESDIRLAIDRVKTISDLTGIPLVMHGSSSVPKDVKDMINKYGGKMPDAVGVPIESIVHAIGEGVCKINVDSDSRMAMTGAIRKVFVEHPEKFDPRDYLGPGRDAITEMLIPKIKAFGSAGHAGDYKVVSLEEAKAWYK
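Giardia FBPA (40 nM reagent) was preincubated 10 min at RT with compound (up to 57.5 uM final), then substrate plus GAPDH/TPI/NAD/arsenate coupling system with diaphorase/resazurin was added; resorufin fluorescence (525/598 nm) was read after 20 min.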
Pf growth 96h: P. falciparum growth inhibition at 96 hours | actives 6.9% (n = 320,000) | Potency, µM (titrated, usually from 28.7 µM), most hits filed as inhibitors | AID 504834 | P. falciparum luciferase reporter growth, 96 h
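96 h incubation, 37 C, 5% CO2, of luciferase-reporter P. falciparum-infected RBCs (2% hematocrit, 0.05% parasitemia final) with test compounds; endpoint luminescence.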
Sm TGR block: S. mansoni TGR enzyme inhibition; Q962Y6; purified TGR, DTNB reduction, TNB absorbance 405 nm; Potency, µM (highest dose often 114 µM), usual class: inhibitors; actives 3% (n = 360,000); AID 485364; further: nearly all actives have a fitted effect of over 60% in size
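TGR 20 nM + NADPH 100 uM (dispensed conc.), cpd preinc 15 min RT; start with NADPH (500 uM addition) then DTNB (15 mM addition). Kinetic TNB absorbance, 405 nm filter. Four-parameter Hill fit across titration.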
HCMV inh: blocks human cytomegalovirus replication | HFF cells, HCMV-luciferase reporter, 72 h; stronger effect = lower value | activity change, negative = inhibition, % at 57.5 µM | actives 4.5% (n = 410,000) | AID 1259415; in the data active means activity change below about -60%; inconclusive means no clear call, values can overlap the other calls; inactive means above about -39%
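Steps: HFFs plated, 16 h 37C; compounds added; HCMV-luciferase added to MOI 1 PFU/cell; 72 h 37C; OneGlo reagent, 5 min room temperature; luminescence read, normalized to controls.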
Pf growth 48h: P. falciparum growth inhibition at 48 hours (one generation) | actives 5.9% (n = 310,000) | AID 504832 | Potency, µM (highest dose often 28.7 µM), usual class: inhibitors | P. falciparum luciferase growth in erythrocytes, 48 h
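Luciferase-expressing parasites in RBCs, 2% Hct / 0.1% parasitemia final; RPMI 1640 + 0.5% Albumax; 37 C, 5% CO2, one generation; luminescence read-out, lower signal = inhibition.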
Numbers stand for hits; i = inactive; ? = inconclusive; nt = no result given; [ ] = another dose, or the depositor's remark. In the library only some 14% were active in any assay of this set; here they are far more common. Unless noted, the call rests on the fitted dose curve; in most records, active means well fitted curve in the direction sought with a large enough effect; inconclusive means small, poorly fitted or top-dose-only effect, or another doubt; inactive means no such curve, though single readings can be large; an effect the other way counts as inactive or inconclusive.

SMILES | FBPA Giardia inh | Pf growth 96h | Sm TGR block | HCMV inh | Pf growth 48h
Cc1ccc2ncccc2c1NC(=S)NC(=O)c1ccccc1 | ? | i | 20µM | i | ?
CC1CCN(C(C)C(=O)Nc2ccccc2-c2ccccc2)CC1 (centres undefined) | ? | i | i | i | i
O=C(c1cnccn1)N1CCC2(CCCN(c3ccccn3)C2)CC1 | i | nt | nt | nt | nt
COc1cccc(NC(=O)N2CCCC2C(=O)Nc2cc(C)ccc2OC)c1 (centres undefined) | i | i | i | i | i
O=C(CN1C(=O)C2CCCN2c2ncc(Cl)cc21)NCc1ccc2c(c1)OCO2 (centres undefined) | i | i | i | i | 9.28µM
COc1ccc(Cl)cc1-n1c(=S)sc2c(=O)[nH]c(SCC(=O)C(C)(C)C)nc21 | i | i | i | i | i
CCn1c(=O)c2sccc2n2c(CCCC(=O)N3CCN(c4ccc(F)cc4)CC3)nnc12 | nt | nt | i | ? | nt
Cc1ccc(NC(=O)N(CCCN2CCOCC2)Cc2cc3cc4c(cc3[nH]c2=O)OCO4)cc1 | i | 13.1µM | i | i | 0.928µM
Cc1ccc(C)c(-n2nnnc2SCC(=O)c2ccc3c(c2)NC(=O)CO3)c1 | i | i | i | -84 | ?
Cc1ccc(NC(=O)C2CCN(C(=O)N3CCOc4ccccc43)CC2)cc1 | i | 13.1µM | i | i | ?
COc1ccc(NC(=O)c2ccccc2)cc1NS(=O)(=O)c1ccc(F)cc1 | i | i | i | i | i
Fc1ccc(Nc2nc(SCc3cccc(F)c3)nc3ccccc23)cc1 | nt | nt | i | -87 | nt
COc1ccc(C(=O)c2ccc(OC)c(OC)c2OC)cc1 | nt | nt | nt | i | nt
CCN1CCOC(=O)C1CC(=O)Nc1cc(Cl)ccc1OC (centres undefined) | nt | nt | 14.1µM | i | nt
COC(=O)c1ccc2c(=O)n(CCCCCC(=O)N3CCN(c4ccc(OC)cc4)CC3)c(=O)[nH]c2c1 | nt | nt | i | i | nt
COc1cc(/C=C2\C(=O)ON=C2c2ccccc2)cc(Br)c1O | i | i | 1.6µM | i | i[0.00184 µM]
CCCCn1c(=NC(=O)C(C)(C)Oc2ccc(Cl)cc2)c(C(=O)OCC)cc2c(=O)n3ccccc3nc21 | nt | nt | i | i | nt
CCCCC(=O)NC(c1ccc(Cl)cc1)c1ccc2cccnc2c1O (centres undefined) | nt | nt | nt | -97.9 | nt
CCCCC/C=C\C[C@@H](O)/C=C/C=C/C=C/[C@@H](O)CCCC(=O)O | i | nt | nt | nt | nt
Oc1c(Cl)cc(Cl)cc1C=Nc1ccc(N2CCOCC2)cc1 | i | ? | i | i | ?
CCOC(=O)C1(Cc2ccccc2C#N)CCCCC1=O (centres undefined) | nt | nt | nt | i | nt
CC(=O)Nc1c([N+](=O)[O-])cc2[nH]c(=O)[nH]c2c1[N+](=O)[O-] | i | i | 50µM | i | i
COCCN(C)c1ccc2c(-c3ccccc3OC)noc2n1 | nt | nt | nt | i | nt
COc1cc(NC(=O)CN2C(=O)NC(C)(c3ccccc3)C2=O)c(C)cc1[N+](=O)[O-] (centres undefined) | i | 12µM | i | nt | ?
COc1ccc(OC(=O)c2ccncc2)cc1 | i | i | i | i | i
SMILES | FBPA Giardia inh | Pf growth 96h | Sm TGR block | HCMV inh | Pf growth 48h
CCOC(=O)c1nn(-c2ccc(Cl)cc2)c2nc(CC)c(C#N)c(=O)n12 | i | ? | i | i | ?
CCN1c2ccccc2-c2nc3ccccc3n2C1c1ccco1 (centres undefined) | i | 4.7µM | i | i | 12µM
CC1C/C(=N/Nc2nc3ccccc3[nH]2)CC(C)(C)C1 (centres undefined) | i | 2.1µM | i | i | 3.7µM
CCCCCCSc1ccc([C@H]2N[C@@](Cc3ccccc3)(C(=O)OC)[C@H]3C(=O)N(C)C(=O)[C@@H]23)cc1 | nt | ? | i | i | 0.29µM
Cc1ccccc1Cn1cnc2c(cnn2C(C)(C)C)c1=O | i | i | i | i | i
COc1ccc(S(=O)(=O)NCCCCC(=O)O)cc1C(=O)O | i | i | i | i | i
O=[N+]([O-])c1ccc(Sc2nnnn2-c2ccccc2)c(Cl)c1 | i | ? | ? | -73.1 | nt
CCOC(=O)N1CCN(C(=O)c2ccc(CSc3ccc(Cl)cc3)cc2)CC1 | i | ? | i | -71 | ?
O=C(CCN1C(=O)C2CC=CCC2C1=O)Nc1ccc(S(=O)(=O)N2CCCCC2)cc1 (centres undefined) | nt | i | i | i | ?
O=C(N/N=C/c1ccc([N+](=O)[O-])cc1)c1cccc2cc[nH]c12 | i | ? | i | i | i
NC(COCc1ccccc1)c1csc(NC(=O)Nc2cccc(Cl)c2)n1 (centres undefined) | nt | nt | nt | i | nt
CC(C)CNS(=O)(=O)c1ccc(S(=O)(=O)N2CCCN(Cc3ccccc3)C2)cc1 | i | i | i | i | 12µM
COc1cc(OC)cc(Oc2ccc(S(=O)(=O)N3CCCCC3)cc2[N+](=O)[O-])c1 | i | ? | i | i | 8.3µM
CC1(Cc2cccc(F)c2)C(=O)Nc2ccc(-c3cccnc3)cc21 (centres undefined) | nt | nt | nt | -74 | nt
O=C1NCCc2c1[nH]c1ccccc21 | i | i | i | i | i
CN1CC(=O)N(CC(=O)NCc2ccc3c(c2)OCO3)C1=O | i | i | i | -102.0 | nt
COc1ccc(-n2c(COc3cccc4ccccc34)nnc2SCC(=O)NCc2ccco2)cc1 | i | i | i | i | 2.9µM
Cc1ccc(Nc2nc(-c3sc(NC(=O)c4cccc(Cl)c4)nc3C)cs2)cc1 | i | 4.1µM | i | nt | 2.3µM
COc1ccc(COC(=O)N/N=C2/C[C@@H](O)[C@@H](O)[C@@H]3[C@@H]4C(=O)N(C[C@@H]5CCCO5)C(=O)[C@H]4CC[C@H]23)cc1 | i[12.9 µM] | nt | nt | nt | nt
Cc1ccc(-c2noc(C3CCCN(C(=O)C4CCCCC4)C3)n2)o1 (centres undefined) | i | 1.04µM | 25.1µM | i | nt
CSc1ncc(C(=O)Nc2ccccc2F)c(-c2ccccc2)n1 | i | i | i | i | i
C=CCOc1ccccc1CN1CCSCC1 | i | i | i | i | i
CCc1nc(NCCCn2ccnc2)c2oc3ccccc3c2n1 | i | 13.1µM | i | i | ?
Cc1nc(NCCCN2CCOCC2)c2cnn(-c3ccccc3)c2n1 | nt | nt | nt | i | nt
Cc1ccc(OC(=O)c2cc(-c3ccccc3)nc3ccc(C)cc23)cc1 | nt | nt | i | i | nt
SMILES | FBPA Giardia inh | Pf growth 96h | Sm TGR block | HCMV inh | Pf growth 48h
FC(F)(F)c1cccc(N2CCC(N=CN3CCCCCC3)=N2)c1 | i | ? | ? | ? | ?
COCCN1C(=O)c2ccccc2C1c1nnnn1Cc1ccccc1 (centres undefined) | nt | nt | nt | i | nt
CC1=C(C(=O)Nc2ccc(F)cc2)C(c2cccc(C)c2)n2nc(CCCO)nc2N1 (centres undefined) | i | 6.6µM | i | i | i
COC(=O)c1cc2c(cc1[N+](=O)[O-])OCO2 | i | i | i | i | i
Oc1ccc(Cl)c2cccnc12 | i | 12µM | nt | i | 13µM
O=[N+]([O-])c1ccc(Nc2nc(N3CCOCC3)nc(N3CCOCC3)n2)cc1 | nt | nt | nt | i | nt
Cc1oc(C)c2c(=O)cc(-c3ccc4c(c3)OCO4)cc(OC(=O)c3ccccc3Cl)c12 | nt | nt | 40µM | i | nt
